Measurements taken from the supplement of paper PMC6609913.
Structures can show the parent of a compound that is named as a salt. ± gives the standard deviation of the averaged measurements. Over roughly 1,300 compounds, “normalised cell viability” has its median near 1; the lowest 2% begin near 0.15. The sample as a whole holds a higher share of the lowest values than the screen did.

Test system: V-C8 + BRCA2 (BRCA2-proficient hamster cells)
Experiment: normalised cell viability (fraction of plate median); higher = more viable cells (less toxic)
Conditions: 5 µM
Outline: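 Cell viability was measured with a resazurin assay, normalised to the plate median (modified robust per cent of sample) and averaged over triplicate wells. Hamster V-C8 cells lacking BRCA2 and V-C8 cells with BRCA2 restored were seeded in 96-well plates. After 24 h, library drugs from 10 mM DMSO stocks were added at a final 5 μM in 100 μl medium and left for 3 days (screen 1) or 6 days (screen 2), with solvent-only wells alongside.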

Row | Structure (SMILES) | normalised cell viability (treatment time: 3 days) | normalised cell viability (treatment time: 6 days)
1 | Cc1ccc(O)c([C@H](CCN(C(C)C)C(C)C)c2ccccc2)c1 [Tolterodine tartrate] | 1.05 ± 0.062 | 0.965 ± 0.053
2 | CC1CC(OC(=O)c2ccccc2O)CC(C)(C)C1 (centres undefined) [Homosalate] | 1.03 ± 0.04 | 1.02 ± 0.074
3 | OC(CCN1CCCC1)(c1ccccc1)C1CCCCC1 (centres undefined) [Procyclidine hydrochloride] | 0.981 ± 0.047 | 0.987 ± 0.012
4 | COc1ccc(NS(=O)(=O)c2ccc(N)cc2)nn1 [Sulfamethoxypyridazine] | 0.879 ± 0.062 | 0.892 ± 0.069
5 | COc1nc(C)nc(Cl)c1NC1=NCCN1 [Moxonidine] | 1.014 ± 0.0037 | 0.9963 ± 0.0028
6 | C[C@@]1(O)CCOC(=O)C1 [Mevalonic-D, L acid lactone] | 1.09 ± 0.038 | 1.06 ± 0.054
7 | CN[C@@H]1[C@H](O[C@H]2[C@H](O[C@H]3[C@H](O)[C@@H](O)[C@H](NC(=N)N)[C@@H](O)[C@@H]3NC(=N)N)O[C@@H](C)[C@]2(O)CO)O[C@@H](CO)[C@H](O)[C@H]1O [Dihydrostreptomycin sulfate] | 0.911 ± 0.07 | 0.983 ± 0.042
8 | CCN(CC)C(=O)C1(c2ccccc2)CC1CN (centres undefined) [Milnacipran hydrochloride] | 0.956 ± 0.095 | 0.937 ± 0.048
9 | CCCCC(CC)CNC(=N)NC(=N)NCCCCCCNC(=N)NC(=N)NCC(CC)CCCC (centres undefined) [Alexidine dihydrochloride] | 0.143 ± 0.002 | 0.149 ± 0.011
10 | OC(CCCN1CCCCC1)(c1ccccc1)c1ccccc1 [Diphenidol hydrochloride] | 1.08 ± 0.066 | 1.05 ± 0.025
11 | C[C@H]1O[C@@H](O[C@H]2[C@@H](O)C[C@H](O[C@H]3[C@@H](O)C[C@H](O[C@H]4CC[C@@]5(C)[C@H](CC[C@@H]6[C@@H]5C[C@@H](O)[C@]5(C)[C@@H](C7=CC(=O)OC7)CC[C@]65O)C4)O[C@@H]3C)O[C@@H]2C)C[C@H](O)[C@@H]1O [Digoxin] | 1.06 ± 0.036 | 1.07 ± 0.13
12 | CCN(CC)CCOc1ccc(C(=C(Cl)c2ccccc2)c2ccccc2)cc1 [Clomiphene citrate (Z,E)] | 0.124 ± 0.0093 | 0.128 ± 0.013
13 | N[C@H]1CONC1=O [(S)-(-)-Cycloserine] | 1.04 ± 0.043 | 0.917 ± 0.29
14 | NS(=O)(=O)c1cc2c(cc1C(F)(F)F)NC(Cc1ccccc1)NS2(=O)=O (centres undefined) [Bendroflumethiazide] | 0.992 ± 0.096 | 1.03 ± 0.032
15 | CC(C)(C)c1ccc(C(O)CCCN2CCC(C(O)(c3ccccc3)c3ccccc3)CC2)cc1 (centres undefined) [Terfenadine] | 0.118 ± 0.0067 | 0.103 ± 0.0052
16 | CC[C@H](c1ccc(O)cc1)[C@@H](CC)c1ccc(O)cc1 [Hexestrol] | 0.9735 ± 0.0097 | 0.944 ± 0.19
17 | CC(C)(C)NC[C@H](O)c1ccc(O)c(CO)c1 [Levalbuterol hydrochloride] | 0.965 ± 0.089 | 1.004 ± 0.0069
18 | Cc1cn[nH]c1 [Fomepizole] | 1.07 ± 0.021 | 0.9639 ± 0.0076
19 | CC(C)Oc1ccc2c(=O)c(-c3ccccc3)coc2c1 [Ipriflavone] | 0.993 ± 0.029 | 1.08 ± 0.11
20 | Cc1ccnc2c1NC(=O)c1cccnc1N2C1CC1 [Nevirapine] | 1.03 ± 0.087 | 1.05 ± 0.047
21 | Clc1cnccn1 [2-Chloropyrazine] | 1.02 ± 0.036 | 1.02 ± 0.071

Row | Structure (SMILES) | normalised cell viability (treatment time: 3 days) | normalised cell viability (treatment time: 6 days)
22 | CN(Cc1ccc(C(C)(C)C)cc1)Cc1cccc2ccccc12 [Butenafine Hydrochloride] | 1.06 ± 0.05 | 0.982 ± 0.048
23 | CN[C@H](CC(C)C)C(=O)N[C@H]1C(=O)N[C@@H](CC(N)=O)C(=O)N[C@H]2C(=O)N[C@H]3C(=O)N[C@H](C(=O)N[C@H](C(=O)O)c4cc(O)cc(O)c4-c4cc3ccc4O)[C@H](O)c3ccc(c(Cl)c3)Oc3cc2cc(c3O[C@@H]2O[C@H](CO)[C@@H](O)[C@H](O)[C@H]2O[C@H]2C[C@](C)(N)[C@H](O)[C@H](C)O2)Oc2ccc(cc2Cl)[C@H]1O [Vancomycin hydrochloride] | 0.177 ± 0.0067 | 0.17 ± 0.018
24 | NCCNCCNCCNCCN [Tetraethylenepentamine pentahydrochloride] | 0.972 ± 0.03 | 1.01 ± 0.024
25 | CC[C@H](C)C(=O)O[C@H]1CCC=C2C=C[C@H](C)[C@H](CC[C@@H]3C[C@@H](O)CC(=O)O3)[C@H]21 [Mevastatin] | 0.246 ± 0.0034 | 0.23 ± 0.011
26 | CC(C(=O)O)c1ccc2c(c1)[nH]c1ccc(Cl)cc12 (centres undefined) [Carprofen] | 1.04 ± 0.11 | 1.04 ± 0.13
27 | NS(=O)(=O)c1cc(C2(O)NC(=O)c3ccccc32)ccc1Cl (centres undefined) [Chlorthalidone] | 1.1 ± 0.018 | 1.03 ± 0.079
28 | CC/C(=C(\c1ccccc1)c1ccc(OCCN(C)C)cc1)c1ccccc1 [Tamoxifen citrate] | 0.878 ± 0.054 | 0.88 ± 0.021
29 | O=C1C=CC(=O)c2c1ccc1c2ccc2ccccc21 [Chrysene-1,4-quinone] | 1.024 ± 0.0027 | 1 ± 0.11
30 | O=C1[C@H](CC[C@H](O)c2ccc(F)cc2)[C@@H](c2ccc(O)cc2)N1c1ccc(F)cc1 [Ezetimibe] | 1.03 ± 0.04 | 1.08 ± 0.054
31 | Cc1cccc(N(C)C(=S)Oc2ccc3ccccc3c2)c1 [Tolnaftate] | 1.02 ± 0.027 | 1.04 ± 0.044
32 | Clc1ccc(CO/N=C(\Cn2ccnc2)c2ccc(Cl)cc2Cl)c(Cl)c1 [Oxiconazole Nitrate] | 1.07 ± 0.16 | 0.675 ± 0.12
33 | COc1cc(OC)c(C(=O)CCCN2CCCC2)c(OC)c1 [Buflomedil hydrochloride] | 1.04 ± 0.096 | 1.07 ± 0.025
34 | COc1ccc2cc(CCC(C)=O)ccc2c1 [Nabumetone] | 1.05 ± 0.12 | 1.02 ± 0.044
35 | CC[C@H](C)C(=O)O[C@H]1C[C@H](O)C=C2C=C[C@H](C)[C@H](CC[C@@H](O)C[C@@H](O)CC(=O)O)[C@H]21 [Pravastatin] | 0.969 ± 0.14 | 1.02 ± 0.089
36 | Nc1ccn([C@@H]2CS[C@H](CO)O2)c(=O)n1 [Lamivudine] | 0.335 ± 0.012 | 0.406 ± 0.023
37 | O=C1C(O)=C([C@H]2CC[C@H](c3ccc(Cl)cc3)CC2)C(=O)c2ccccc21 [Atovaquone] | 0.958 ± 0.012 | 0.922 ± 0.04
38 | O=C1Cc2cc(CCN3CCN(c4nsc5ccccc45)CC3)c(Cl)cc2N1 [Ziprasidone  Hydrochloride] | 0.206 ± 0.016 | 0.23 ± 0.013
39 | C[C@@H]1C[C@H]2[C@@H]3C[C@H](F)C4=CC(=O)C=C[C@]4(C)[C@@]3(Cl)[C@@H](O)C[C@]2(C)[C@H]1C(=O)COC(=O)C(C)(C)C [Clocortolone pivalate] | 1.03 ± 0.27 | 0.899 ± 0.07
40 | OC[C@H]1O[C@@H](Oc2ccc(O)cc2)[C@H](O)[C@@H](O)[C@@H]1O [Arbutin] | 1.02 ± 0.05 | 0.979 ± 0.024
41 | CCOC(=O)/C=C(C)/C=C/C=C(C)/C=C/c1c(C)cc(OC)c(C)c1C [Etretinate] | 1.01 ± 0.043 | 1.13 ± 0.071
42 | CO/N=C(\C(=O)N[C@@H]1C(=O)N2C(C(=O)OC(C)OC(C)=O)=C(COC(N)=O)CS[C@H]12)c1ccco1 (some centres undefined) [Cefuroxime axetil] | 1.01 ± 0.057 | 1.04 ± 0.12

Row | Structure (SMILES) | normalised cell viability (treatment time: 3 days) | normalised cell viability (treatment time: 6 days)
43 | CN(C)C(=O)C(CCN1CCC(O)(c2ccc(Cl)cc2)CC1)(c1ccccc1)c1ccccc1 [Loperamide hydrochloride] | 0.687 ± 0.041 | 0.67 ± 0.057
44 | Nc1nc(NC2CC2)c2ncn([C@H]3C=C[C@@H](CO)C3)c2n1 [Abacavir Sulfate] | 1.04 ± 0.02 | 1.07 ± 0.034
45 | CC(C)C(=O)c1c(C(C)C)nn2ccccc12 [Ibudilast] | 0.987 ± 0.062 | 0.981 ± 0.061
46 | CC(=O)OCC(=O)[C@@]12OC(C)(C)O[C@@H]1C[C@H]1[C@@H]3C[C@H](F)C4=CC(=O)C=C[C@]4(C)[C@@]3(F)[C@@H](O)C[C@@]12C [Fluocinonide] | 1.04 ± 0.017 | 1.06 ± 0.04
47 | C=CCOC(Cn1ccnc1)c1ccc(Cl)cc1Cl (centres undefined) [Enilconazole] | 0.985 ± 0.021 | 1.04 ± 0.013
48 | CC(C)(O/N=C(\C(=O)N[C@@H]1C(=O)N2C(C(=O)[O-])=C(C[n+]3ccccc3)CS[C@H]12)c1csc(N)n1)C(=O)O [Ceftazidime pentahydrate] | 1.03 ± 0.011 | 1 ± 0.039
49 | CC[C@H](C)C(=O)O[C@H]1C[C@@H](C)C=C2C=C[C@H](C)[C@H](CC[C@@H]3C[C@@H](O)CC(=O)O3)[C@H]21 [Lovastatin] | 0.19 ± 0.015 | 0.153 ± 0.019
50 | CC(C)(C(=O)O)c1ccc(C(O)CCCN2CCC(C(O)(c3ccccc3)c3ccccc3)CC2)cc1 (centres undefined) [Fexofenadine HCl] | 1.02 ± 0.051 | 1.04 ± 0.026
51 | CN(C)CCOc1ccc(/C(=C(/CCCl)c2ccccc2)c2ccccc2)cc1 [Toremifene] | 0.822 ± 0.058 | 0.891 ± 0.027
52 | CC(=O)c1ccc(S(=O)(=O)NC(=O)NC2CCCCC2)cc1 [Acetohexamide] | 1.22 ± 0.019 | 1.025 ± 0.0097
53 | CC(C)(C)NC(=O)[C@@H]1C[C@@H]2CCCC[C@@H]2CN1C[C@@H](O)[C@H](Cc1ccccc1)NC(=O)[C@H](CC(N)=O)NC(=O)c1ccc2ccccc2n1 [Saquinavir mesylate] | 0.842 ± 0.061 | 0.952 ± 0.073
54 | Nc1ccc(S(=O)(=O)Nc2ccnn2-c2ccccc2)cc1 [Sulfaphenazole] | 1.07 ± 0.02 | 1.01 ± 0.041
55 | Cc1cc(-c2ccccc2)nnc1NCCN1CCOCC1 [Minaprine dihydrochloride] | 1.1 ± 0.02 | 1.03 ± 0.048
56 | CCc1cccc2c3c([nH]c12)C(CC)(CC(=O)O)OCC3 (centres undefined) [Etodolac] | 0.922 ± 0.034 | 1.04 ± 0.084
57 | NC(N)=Nc1nc(CSCC/C(N)=N/S(N)(=O)=O)cs1 [Famotidine] | 1.16 ± 0.079 | 1.1 ± 0.096
58 | CC=CC1=C(C(=O)O)N2C(=O)[C@@H](NC(=O)[C@H](N)c3ccc(O)cc3)[C@H]2SC1 [Cefprozil] | 0.951 ± 0.071 | 0.908 ± 0.072
59 | C[C@H]1c2cccc(O)c2C(=O)C2=C(O)[C@]3(O)C(=O)C(C(N)=O)=C(O)[C@@H](N(C)C)[C@@H]3[C@@H](O)[C@@H]21 [Doxycycline hydrochloride] | 0.947 ± 0.025 | 0.982 ± 0.033
60 | CN1C(C)(C)CCCC1(C)C [Pempidine tartrate] | 1.1 ± 0.035 | 1.007 ± 0.0034
61 | C[n+]1ccccc1/C=N/O [Pralidoxime chloride] | 0.99 ± 0.036 | 0.9475 ± 0.0081
62 | CC(=O)CC(c1ccc([N+](=O)[O-])cc1)c1c(O)c2ccccc2oc1=O (centres undefined) [Acenocoumarol] | 0.92 ± 0.023 | 0.979 ± 0.053
